# Measured values reported in article PMC7862700, “An all-to-all approach to the identification of sequence-specific readers for epigenetic DNA modifications on cytosine”.
# Assays:
# Assay in all cases: DAPPL (digital affinity profiling via proximity ligation, sequencing); 10 mM Tris-HCl pH 7.5, 50 mM NaCl, 1 mM DTT, 4% glycerol, room temperature, 30 min; GST-TFs on glutathione beads, 16-mer random dsDNA library, 0.1% formaldehyde crosslink after washing; high values mean tight binding
# Settings in all cases: protein: recombinant; tags: N-terminal GST; dsDNA, one strand shown
# ELK1 = target: T1, ELK1 (Homo sapiens, UniProt P19419 1-428)
# T1 sequence: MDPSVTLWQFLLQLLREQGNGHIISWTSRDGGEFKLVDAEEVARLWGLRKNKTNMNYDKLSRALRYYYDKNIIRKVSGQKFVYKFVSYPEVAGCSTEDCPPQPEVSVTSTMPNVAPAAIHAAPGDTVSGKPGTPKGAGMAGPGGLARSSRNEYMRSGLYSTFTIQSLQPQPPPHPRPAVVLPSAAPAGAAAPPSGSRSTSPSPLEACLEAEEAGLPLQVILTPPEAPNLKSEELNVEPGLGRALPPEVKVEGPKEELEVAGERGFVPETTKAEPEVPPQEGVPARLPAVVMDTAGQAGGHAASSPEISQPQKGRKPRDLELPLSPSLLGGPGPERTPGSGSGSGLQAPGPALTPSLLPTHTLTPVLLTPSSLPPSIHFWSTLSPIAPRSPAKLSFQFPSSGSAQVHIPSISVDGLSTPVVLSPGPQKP
# How it was run: (§1)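 After expression in yeast as GST fusions, human transcription factors were bound to glutathione beads, DNA-barcoded and mixed with a tag-only sample. The pools were incubated with 200 nmole of a 16-mer random double-stranded DNA library in Tris/NaCl/DTT/glycerol buffer (30 min, room temperature), washed and crosslinked with 0.1% formaldehyde. Proximity ligation with BsaI/T4 ligase ran for 1 h at 37 °C, before PCR amplification and sequencing on an Illumina NextSeq500. Binding signal is a hexamer's read frequency for a factor divided by its frequency for the tag-only sample.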
# GABPA = target: T2, GABPA (Homo sapiens, UniProt Q06546 1-454)
# T2 sequence: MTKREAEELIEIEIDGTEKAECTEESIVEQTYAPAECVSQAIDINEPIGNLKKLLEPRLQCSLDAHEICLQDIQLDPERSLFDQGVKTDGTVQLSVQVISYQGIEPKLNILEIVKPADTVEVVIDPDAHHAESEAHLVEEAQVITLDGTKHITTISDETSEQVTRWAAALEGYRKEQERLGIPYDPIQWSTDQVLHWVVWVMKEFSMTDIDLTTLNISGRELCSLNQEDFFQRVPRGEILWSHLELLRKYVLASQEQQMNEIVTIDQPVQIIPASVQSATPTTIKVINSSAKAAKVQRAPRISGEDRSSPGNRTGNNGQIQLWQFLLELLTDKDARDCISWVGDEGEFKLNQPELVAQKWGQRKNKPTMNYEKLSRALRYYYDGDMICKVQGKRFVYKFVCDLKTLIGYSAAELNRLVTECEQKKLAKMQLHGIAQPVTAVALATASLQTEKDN
# How it was run: as §1
# ERG = target: T3, ERG (Homo sapiens, UniProt P11308 1-479)
# T3 sequence: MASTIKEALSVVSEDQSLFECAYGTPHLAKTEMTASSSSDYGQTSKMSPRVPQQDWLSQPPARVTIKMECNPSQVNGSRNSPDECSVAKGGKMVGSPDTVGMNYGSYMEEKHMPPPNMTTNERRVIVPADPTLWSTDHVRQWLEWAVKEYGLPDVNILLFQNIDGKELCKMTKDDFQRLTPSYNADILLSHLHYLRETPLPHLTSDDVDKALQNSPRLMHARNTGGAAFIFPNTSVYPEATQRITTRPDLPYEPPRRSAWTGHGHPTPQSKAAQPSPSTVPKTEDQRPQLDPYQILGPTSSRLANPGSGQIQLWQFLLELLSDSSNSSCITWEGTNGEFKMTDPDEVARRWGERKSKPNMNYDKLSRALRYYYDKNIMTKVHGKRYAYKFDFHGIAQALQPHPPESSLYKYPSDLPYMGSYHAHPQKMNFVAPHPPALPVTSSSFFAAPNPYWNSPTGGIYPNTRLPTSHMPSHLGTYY
# How it was run: as §1
# ELF1 = ELF1 (Homo sapiens, UniProt P32519 1-619)
# Chain of ELF1 (P32519 whole entry): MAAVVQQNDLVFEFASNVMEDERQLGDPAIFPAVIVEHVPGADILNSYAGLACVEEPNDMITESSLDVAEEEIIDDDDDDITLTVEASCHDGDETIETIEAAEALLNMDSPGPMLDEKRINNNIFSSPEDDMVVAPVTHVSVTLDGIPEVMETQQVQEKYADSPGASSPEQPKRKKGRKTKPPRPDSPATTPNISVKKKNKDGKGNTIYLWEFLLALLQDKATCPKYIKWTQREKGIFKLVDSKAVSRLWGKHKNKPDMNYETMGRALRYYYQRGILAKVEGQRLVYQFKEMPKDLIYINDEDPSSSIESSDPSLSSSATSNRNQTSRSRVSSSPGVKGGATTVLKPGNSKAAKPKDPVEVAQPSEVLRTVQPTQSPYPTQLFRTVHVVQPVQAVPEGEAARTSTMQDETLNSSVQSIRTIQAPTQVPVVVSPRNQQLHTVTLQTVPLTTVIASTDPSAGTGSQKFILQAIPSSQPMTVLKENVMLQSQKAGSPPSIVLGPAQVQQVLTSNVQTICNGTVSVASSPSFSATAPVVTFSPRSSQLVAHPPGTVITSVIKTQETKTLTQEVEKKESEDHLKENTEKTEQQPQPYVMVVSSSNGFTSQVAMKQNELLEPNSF
# How it was run: as §1
# EHF = target: T4, EHF (Homo sapiens, UniProt Q9NZC4 1-300)
# T4 sequence: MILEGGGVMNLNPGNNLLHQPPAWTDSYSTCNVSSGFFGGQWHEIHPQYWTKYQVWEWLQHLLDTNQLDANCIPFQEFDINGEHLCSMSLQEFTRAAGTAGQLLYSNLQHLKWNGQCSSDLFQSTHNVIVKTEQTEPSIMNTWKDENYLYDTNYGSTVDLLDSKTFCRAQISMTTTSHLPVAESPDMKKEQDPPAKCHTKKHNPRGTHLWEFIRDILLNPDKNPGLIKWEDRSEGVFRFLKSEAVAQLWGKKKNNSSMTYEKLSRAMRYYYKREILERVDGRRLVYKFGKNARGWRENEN
# How it was run: as §1
# SPIB = SPIB (Homo sapiens, UniProt Q01892 1-262)
# Chain of SPIB (Q01892 whole entry): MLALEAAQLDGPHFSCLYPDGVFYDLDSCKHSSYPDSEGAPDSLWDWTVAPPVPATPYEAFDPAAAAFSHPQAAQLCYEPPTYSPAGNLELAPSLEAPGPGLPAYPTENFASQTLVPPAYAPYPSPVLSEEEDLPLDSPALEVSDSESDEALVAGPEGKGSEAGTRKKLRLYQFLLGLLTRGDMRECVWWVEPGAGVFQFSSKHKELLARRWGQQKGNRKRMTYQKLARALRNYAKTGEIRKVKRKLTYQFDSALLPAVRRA
# How it was run: as §1
# ELK3 = target: T5, ELK3 (Homo sapiens, UniProt P41970 1-407)
# T5 sequence: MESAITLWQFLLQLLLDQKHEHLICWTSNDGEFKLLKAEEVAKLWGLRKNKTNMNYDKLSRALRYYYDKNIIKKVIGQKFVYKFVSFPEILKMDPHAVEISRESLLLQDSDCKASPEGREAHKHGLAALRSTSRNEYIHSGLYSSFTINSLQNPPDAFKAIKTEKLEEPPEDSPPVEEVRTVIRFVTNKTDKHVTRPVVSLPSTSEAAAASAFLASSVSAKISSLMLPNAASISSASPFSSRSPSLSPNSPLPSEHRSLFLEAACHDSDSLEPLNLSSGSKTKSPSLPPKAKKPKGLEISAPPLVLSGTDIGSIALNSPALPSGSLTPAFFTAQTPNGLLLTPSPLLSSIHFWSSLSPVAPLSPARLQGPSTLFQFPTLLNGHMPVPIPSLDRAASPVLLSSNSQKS
# How it was run: as §1
# ETV5 = ETV5 (Homo sapiens, UniProt P41161 1-510)
# Chain of ETV5 (P41161 whole entry): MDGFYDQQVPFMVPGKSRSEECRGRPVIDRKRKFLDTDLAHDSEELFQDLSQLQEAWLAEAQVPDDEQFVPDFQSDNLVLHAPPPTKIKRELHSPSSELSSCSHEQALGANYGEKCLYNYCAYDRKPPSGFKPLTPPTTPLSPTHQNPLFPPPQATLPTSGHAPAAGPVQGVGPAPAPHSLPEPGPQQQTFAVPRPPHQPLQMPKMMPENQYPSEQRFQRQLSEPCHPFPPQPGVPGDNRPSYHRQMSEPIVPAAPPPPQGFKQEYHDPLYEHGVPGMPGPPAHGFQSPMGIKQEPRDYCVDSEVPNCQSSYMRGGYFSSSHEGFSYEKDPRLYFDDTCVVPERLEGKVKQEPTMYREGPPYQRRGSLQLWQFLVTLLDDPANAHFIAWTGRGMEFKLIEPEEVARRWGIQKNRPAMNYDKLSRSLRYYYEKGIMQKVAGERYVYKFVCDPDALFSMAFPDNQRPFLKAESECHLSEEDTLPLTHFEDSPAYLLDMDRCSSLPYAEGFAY
# How it was run: as §1
# SPIC = target: T6, SPIC (Homo sapiens, UniProt Q8N5J4 1-248)
# T6 sequence: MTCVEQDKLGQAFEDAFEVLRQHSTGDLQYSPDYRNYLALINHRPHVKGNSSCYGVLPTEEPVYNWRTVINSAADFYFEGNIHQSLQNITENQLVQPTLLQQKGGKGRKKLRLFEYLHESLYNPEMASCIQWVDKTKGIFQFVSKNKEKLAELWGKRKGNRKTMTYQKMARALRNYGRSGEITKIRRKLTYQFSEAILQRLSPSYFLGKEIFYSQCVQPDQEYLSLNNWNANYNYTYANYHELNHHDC
# How it was run: as §1
# ELF4 = ELF4 (Homo sapiens, UniProt Q99607 1-663)
# Chain of ELF4 (Q99607 whole entry): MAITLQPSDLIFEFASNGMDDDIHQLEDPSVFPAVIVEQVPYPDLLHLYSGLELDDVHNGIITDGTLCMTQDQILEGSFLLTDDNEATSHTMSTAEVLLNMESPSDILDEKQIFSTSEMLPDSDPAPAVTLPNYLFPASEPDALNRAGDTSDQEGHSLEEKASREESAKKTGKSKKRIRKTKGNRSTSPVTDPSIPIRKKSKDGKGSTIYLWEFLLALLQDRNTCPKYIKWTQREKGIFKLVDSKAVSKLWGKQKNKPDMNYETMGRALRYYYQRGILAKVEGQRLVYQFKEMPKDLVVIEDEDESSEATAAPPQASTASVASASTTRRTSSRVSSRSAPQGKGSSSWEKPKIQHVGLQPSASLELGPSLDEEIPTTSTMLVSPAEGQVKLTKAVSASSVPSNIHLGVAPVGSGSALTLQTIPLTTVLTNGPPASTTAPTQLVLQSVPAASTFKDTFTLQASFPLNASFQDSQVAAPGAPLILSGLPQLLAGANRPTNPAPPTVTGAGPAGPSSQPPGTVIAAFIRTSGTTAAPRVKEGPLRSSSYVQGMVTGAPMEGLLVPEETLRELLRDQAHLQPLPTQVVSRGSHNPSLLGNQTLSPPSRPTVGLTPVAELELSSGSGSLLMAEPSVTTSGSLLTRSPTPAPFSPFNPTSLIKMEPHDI
# How it was run: as §1
# ELK4 = target: T7, ELK4 (Homo sapiens, UniProt P28324-2 1-405)
# T7 sequence: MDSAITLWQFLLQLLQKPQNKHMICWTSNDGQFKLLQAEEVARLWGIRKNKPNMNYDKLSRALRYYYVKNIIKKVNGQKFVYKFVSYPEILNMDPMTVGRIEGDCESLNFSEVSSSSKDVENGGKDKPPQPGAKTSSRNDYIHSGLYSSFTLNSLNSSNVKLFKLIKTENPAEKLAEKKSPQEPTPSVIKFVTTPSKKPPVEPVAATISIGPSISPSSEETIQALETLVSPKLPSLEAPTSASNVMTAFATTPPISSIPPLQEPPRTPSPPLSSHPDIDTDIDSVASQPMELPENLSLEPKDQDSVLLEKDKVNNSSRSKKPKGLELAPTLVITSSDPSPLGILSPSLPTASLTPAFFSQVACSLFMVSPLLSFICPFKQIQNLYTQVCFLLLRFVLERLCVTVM
# How it was run: as §1
# ELF3 = target: T8, ELF3 (Homo sapiens, UniProt P78545 1-371)
# T8 sequence: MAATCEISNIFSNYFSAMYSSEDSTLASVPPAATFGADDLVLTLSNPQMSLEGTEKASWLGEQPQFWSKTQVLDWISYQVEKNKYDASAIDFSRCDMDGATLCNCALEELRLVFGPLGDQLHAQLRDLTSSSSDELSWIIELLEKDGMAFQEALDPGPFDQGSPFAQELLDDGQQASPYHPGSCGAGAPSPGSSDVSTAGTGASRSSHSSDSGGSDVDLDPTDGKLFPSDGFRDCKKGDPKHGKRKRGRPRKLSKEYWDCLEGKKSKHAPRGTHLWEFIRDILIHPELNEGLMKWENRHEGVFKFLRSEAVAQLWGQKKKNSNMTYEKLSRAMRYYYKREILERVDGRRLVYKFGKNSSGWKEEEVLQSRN
# How it was run: as §1
# ETV1 = ETV1 (Homo sapiens, UniProt P50549 1-477)
# Chain of ETV1 (P50549 whole entry): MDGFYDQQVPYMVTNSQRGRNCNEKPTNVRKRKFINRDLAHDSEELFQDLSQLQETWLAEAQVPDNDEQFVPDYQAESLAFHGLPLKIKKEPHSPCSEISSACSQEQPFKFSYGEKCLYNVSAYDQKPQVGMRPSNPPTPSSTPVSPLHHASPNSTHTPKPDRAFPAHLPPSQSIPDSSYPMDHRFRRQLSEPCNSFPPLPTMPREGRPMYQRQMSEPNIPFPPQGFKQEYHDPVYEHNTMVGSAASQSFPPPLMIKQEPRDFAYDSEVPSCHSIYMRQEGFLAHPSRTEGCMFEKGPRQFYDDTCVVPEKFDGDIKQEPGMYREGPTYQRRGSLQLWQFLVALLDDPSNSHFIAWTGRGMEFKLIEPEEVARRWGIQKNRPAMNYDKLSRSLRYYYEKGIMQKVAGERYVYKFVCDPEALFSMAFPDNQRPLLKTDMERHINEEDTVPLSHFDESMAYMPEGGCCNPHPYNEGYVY
# How it was run: as §1
# ERF = target: T9, ERF (Homo sapiens, UniProt P50548 1-548)
# T9 sequence: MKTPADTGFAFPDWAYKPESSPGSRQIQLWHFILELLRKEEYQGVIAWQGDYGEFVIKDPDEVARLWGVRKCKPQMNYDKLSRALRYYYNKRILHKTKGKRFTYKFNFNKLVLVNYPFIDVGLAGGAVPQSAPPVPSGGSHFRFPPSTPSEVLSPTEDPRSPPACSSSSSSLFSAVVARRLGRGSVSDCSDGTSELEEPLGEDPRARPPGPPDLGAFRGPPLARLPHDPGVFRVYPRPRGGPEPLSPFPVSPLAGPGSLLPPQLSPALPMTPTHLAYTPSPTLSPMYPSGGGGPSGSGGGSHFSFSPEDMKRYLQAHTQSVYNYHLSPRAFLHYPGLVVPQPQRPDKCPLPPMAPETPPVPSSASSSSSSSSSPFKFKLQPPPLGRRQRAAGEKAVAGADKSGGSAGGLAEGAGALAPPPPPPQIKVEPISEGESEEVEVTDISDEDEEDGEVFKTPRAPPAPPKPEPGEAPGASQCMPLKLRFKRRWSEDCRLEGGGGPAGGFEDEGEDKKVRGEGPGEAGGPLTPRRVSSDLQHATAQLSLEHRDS
# How it was run: as §1
# SPDEF = target: T10, SPDEF (Homo sapiens, UniProt O95238 1-335)
# T10 sequence: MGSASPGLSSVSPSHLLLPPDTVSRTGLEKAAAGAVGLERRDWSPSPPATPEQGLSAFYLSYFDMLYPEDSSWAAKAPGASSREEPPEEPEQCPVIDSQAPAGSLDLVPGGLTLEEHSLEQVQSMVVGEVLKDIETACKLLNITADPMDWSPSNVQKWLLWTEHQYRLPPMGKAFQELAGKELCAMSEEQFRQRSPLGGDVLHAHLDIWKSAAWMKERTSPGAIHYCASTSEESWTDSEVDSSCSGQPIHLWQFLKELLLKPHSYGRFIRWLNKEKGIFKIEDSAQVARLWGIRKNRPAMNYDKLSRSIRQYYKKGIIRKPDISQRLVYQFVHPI
# How it was run: as §1
# ETV3 = target: T11, ETV3 (Homo sapiens, UniProt P41162-2 1-143)
# T11 sequence: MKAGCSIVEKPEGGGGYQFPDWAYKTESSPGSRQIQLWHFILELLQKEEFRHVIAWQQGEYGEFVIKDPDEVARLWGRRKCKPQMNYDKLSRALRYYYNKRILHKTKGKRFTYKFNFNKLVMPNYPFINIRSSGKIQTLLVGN
# How it was run: as §1
sequence,measurement,setting,value
GTACTG,binding signal,ELK1,"1.02 fold enrichment (6-mer frequency, TF over GST control)"
same,binding signal,GABPA,"1.04 fold enrichment (6-mer frequency, TF over GST control)"
same,binding signal,ERG,"1.09 fold enrichment (6-mer frequency, TF over GST control)"
same,binding signal,ELF1,"1.12 fold enrichment (6-mer frequency, TF over GST control)"
same,binding signal,EHF,"1.06 fold enrichment (6-mer frequency, TF over GST control)"
same,binding signal,SPIB,"1 fold enrichment (6-mer frequency, TF over GST control)"
same,binding signal,ELK3,"1.08 fold enrichment (6-mer frequency, TF over GST control)"
same,binding signal,ETV5,"1.08 fold enrichment (6-mer frequency, TF over GST control)"
same,binding signal,SPIC,"1.04 fold enrichment (6-mer frequency, TF over GST control)"
same,binding signal,ELF4,"1.05 fold enrichment (6-mer frequency, TF over GST control)"
same,binding signal,ELK4,"1.15 fold enrichment (6-mer frequency, TF over GST control)"
same,binding signal,ELF3,"1 fold enrichment (6-mer frequency, TF over GST control)"
same,binding signal,ETV1,"1.02 fold enrichment (6-mer frequency, TF over GST control)"
same,binding signal,ERF,"1.02 fold enrichment (6-mer frequency, TF over GST control)"
same,binding signal,SPDEF,"1.03 fold enrichment (6-mer frequency, TF over GST control)"
same,binding signal,ETV3,"1.11 fold enrichment (6-mer frequency, TF over GST control)"
